The supplement of paper PMC6805474
Values without a mark were called inactive.

tested on: Schistosoma mansoni schistosomula (NMRI); test: phenotypic severity score (0-4); higher = more antischistosomal effect, active = 2 or more; details: 24 h; 10 µM
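Further: visual microscopic scoring of shape, motility and density changes versus 0.5% DMSO solvent controls, one point per descriptor, degeneracy or death scored 4, mean of duplicate wells.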

Compound	phenotypic severity score
O=C1O[C@@H](CO)CN1c1cc(F)c(C2=CCN(Cc3ccccc3)CC2)c(F)c1	0
CCc1nn(C)c(C(=O)NCc2ccc(Oc3ccc(C)cc3)cc2)c1Cl	1
CC(C)(C)C(O)C(Oc1ccc(-c2ccccc2)cc1)n1cncn1 (stereo not drawn)	1
Cc1nn(Cc2ccccc2)c(Cl)c1C(=O)NC1CCCCCC1	2 (active)
CO[C@@H]1CN(c2ccc(C#CC3(O)CN4CCC3CC4)c(Cc3ccccc3)n2)C[C@H]1O (stereo partly drawn)	0
Cc1cc(C2=NOC(c3cc(Cl)c(F)c(Cl)c3)(C(F)(F)F)C2)ccc1C(=O)NCc1ccc2c(c1)C(C)(C)OB2O (stereo not drawn)	0
O=C1O[C@@H](COc2ccon2)CN1c1cc(F)c(C2=CCN(Cc3ccccc3)CC2)c(F)c1	0
CC1COC(Cn2cncn2)(c2ccc(Oc3ccc(Cl)cc3)cc2Cl)O1 (stereo not drawn)	2 (active)
CC1(C)OB(O)c2ccc(C3=NOC(c4cc(Cl)c(F)c(Cl)c4)(C(F)(F)F)C3)cc21 (stereo not drawn)	2 (active)
Nc1c2c(nc3sc4c(c13)CCCC4)CCCC2	4 (active)
CO/C=C(/C(=O)OC)c1ccccc1Oc1cc(Oc2ccccc2C#N)ncn1	0
Cc1nn(C)c(C)c1NS(=O)(=O)c1c(Cl)cc(-c2ccnc(N3CCNCC3)c2)cc1Cl	0
CO/N=C(\C(=O)OC)c1ccccc1CO/N=C(\C)c1cccc(C(F)(F)F)c1	1
Cc1cccc(C(=O)Nc2ccnc(N(C)C3CCN(CC(C)C)CC3)c2)c1	0

same assay, conditions: 48 h; 10 µM

Compound	phenotypic severity score
O=C1O[C@@H](CO)CN1c1cc(F)c(C2=CCN(Cc3ccccc3)CC2)c(F)c1	0
CCc1nn(C)c(C(=O)NCc2ccc(Oc3ccc(C)cc3)cc2)c1Cl	1
CC(C)(C)C(O)C(Oc1ccc(-c2ccccc2)cc1)n1cncn1 (stereo not drawn)	0
Cc1nn(Cc2ccccc2)c(Cl)c1C(=O)NC1CCCCCC1	0
CO[C@@H]1CN(c2ccc(C#CC3(O)CN4CCC3CC4)c(Cc3ccccc3)n2)C[C@H]1O (stereo partly drawn)	0
Cc1cc(C2=NOC(c3cc(Cl)c(F)c(Cl)c3)(C(F)(F)F)C2)ccc1C(=O)NCc1ccc2c(c1)C(C)(C)OB2O (stereo not drawn)	0
O=C1O[C@@H](COc2ccon2)CN1c1cc(F)c(C2=CCN(Cc3ccccc3)CC2)c(F)c1	0
CC1COC(Cn2cncn2)(c2ccc(Oc3ccc(Cl)cc3)cc2Cl)O1 (stereo not drawn)	1
CC1(C)OB(O)c2ccc(C3=NOC(c4cc(Cl)c(F)c(Cl)c4)(C(F)(F)F)C3)cc21 (stereo not drawn)	0
Nc1c2c(nc3sc4c(c13)CCCC4)CCCC2	4 (active)
CO/C=C(/C(=O)OC)c1ccccc1Oc1cc(Oc2ccccc2C#N)ncn1	0
Cc1nn(C)c(C)c1NS(=O)(=O)c1c(Cl)cc(-c2ccnc(N3CCNCC3)c2)cc1Cl	0
CO/N=C(\C(=O)OC)c1ccccc1CO/N=C(\C)c1cccc(C(F)(F)F)c1	0
Cc1cccc(C(=O)Nc2ccnc(N(C)C3CCN(CC(C)C)CC3)c2)c1	0
